Screening results (PubChem)
Cruzain inh Det: blocks cruzain activity in presence of Triton detergent | P25779 | purified cruzain, Z-FR-AMC fluorescence, 0.01% Triton | 200,000 compounds, 0.43% hits | Potency, µM, without a hit: max response, negative = inhibition, hits mostly inhibitors | AID 1478;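 also: plate controls were neutral wells for no effect and buffer without enzyme for full effect; nearly all actives have a fitted effect of over 40% in size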
Target sequence (P25779 123-467 limits assumed): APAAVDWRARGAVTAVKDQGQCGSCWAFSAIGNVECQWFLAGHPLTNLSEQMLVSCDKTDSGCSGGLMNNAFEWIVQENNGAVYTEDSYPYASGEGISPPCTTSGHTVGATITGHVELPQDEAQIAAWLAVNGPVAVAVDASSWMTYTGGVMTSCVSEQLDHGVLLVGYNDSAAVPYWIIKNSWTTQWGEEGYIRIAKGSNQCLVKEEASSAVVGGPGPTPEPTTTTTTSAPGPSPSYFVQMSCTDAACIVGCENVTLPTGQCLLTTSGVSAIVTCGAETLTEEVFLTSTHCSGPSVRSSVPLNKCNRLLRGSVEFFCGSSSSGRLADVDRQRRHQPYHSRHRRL
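Detergent-containing arm of a paired screen for aggregation-based inhibition: 0.01% Triton X-100 present. Cruzain at 1.5 nM cleaved 2 uM Z-FR-AMC at pH 5.5 with 5 mM DTT; AMC fluorescence gain over 60 s measured activity.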
Cruzain noTriton: blocks cruzain activity in detergent-free assay. P25779. purified cruzain, Z-FR-AMC fluorescence, no detergent. Potency, µM, inactives show max response, negative = inhibition, usual class: inhibitors. 200,000 compounds, 2.3% hits. AID 1476;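 also: plate controls were enzyme without inhibitor for no effect and buffer without enzyme for full effect; nearly all actives have a fitted effect of over 40% in size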
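Purified cruzain at 1.5 nM, pre-incubated 15 min with compound at room temperature in 100 mM sodium acetate pH 5.5, 5 mM DTT, 0.00005% Triton X-100. Reaction started with 2 uM Z-FR-AMC; AMC fluorescence increase over 60 s gives rate.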
* = called active by the depositor; ? = inconclusive. Rows were chosen to be rich in hits. Some 2.4% of all compounds tested hit in one or more screens of this group. Calls follow the shape of the dose curve; as a rule, active = well fitted curve in the direction sought with a large enough effect; inconclusive = small, poorly fitted or top-dose-only effect, or another doubt; inactive = no such curve, though single readings can be large; an effect the other way counts as inactive or inconclusive. Potency is read from the fitted curve at half-maximal effect.

SMILES	Cruzain inh Det	Cruzain noTriton
O=C(CN1C(=O)COc2ccc(S(=O)(=O)N3CCOCC3)cc21)N1CCN(c2ccc(F)cc2)CC1	0%	23%
COC(=O)c1ccc2c(=O)n(CCCCCC(=O)NCCc3ccccc3)c(=O)[nH]c2c1	3%	1%
C[Si](C)(C)Cl	4%	7%
COc1ccc(C)cc1S(=O)(=O)N1CCN(c2cccc(Cl)c2)CC1	-7%	-2%
O=C(Oc1oc(-c2ccco2)nc1C=Nc1ccccc1)c1ccoc1	22µM*	?
Cc1ccccc1NS(=O)(=O)c1ccc2[nH]cc(C(=O)NC(C)c3ccccc3)c(=O)c2c1 (configuration not stated)	-7%	-11%
Cc1cc(-n2c(C)nc3ccccc3c2=O)ccc1NC(=O)C(F)(F)F	0%	-9%
CC1CCc2nc3ncn(Cc4ccccc4F)c(=O)c3cc2C1 (configuration not stated)	-3%	-2%
CCCC1=Nc2cc(C(=O)NCCc3ccc(OCC)cc3)ccc2Sc2ccccc21	-2%	?
CCOCCCn1c(=N)c(S(=O)(=O)c2ccc(C)cc2)cc2c(=O)n3ccccc3nc21	-7%	-8%
CCN(c1ccccc1)S(=O)(=O)c1ccc(Cl)c(NC(=O)COC(=O)c2ccc(Cl)c(N)c2)c1	-4%	25µM*
Nc1nc(-c2ccc(Cl)cc2Cl)cn1N	14%	-18%
Cc1cc2oc(=O)cc(CSc3nnc(C)n3N)c2cc1C(C)C	-14%	-10%
CCC(C)NC(=O)COC(=O)c1oc2ccccc2c1CSc1ccc(Cl)cc1 (configuration not stated)	-3%	25µM*
COc1ccc(NC(=O)CN2C(=O)C(C)N=C(c3ccccc3)c3ccccc32)cc1OC (configuration not stated)	-1%	?
COc1ccc(OC)c(C(=O)COC(=O)CNC(=O)c2ccccc2)c1	14µM*	13µM*
Cc1cccc(NC(=O)CSc2nnc([C@@H](N)Cc3c[nH]c4ccccc34)o2)c1C	13µM*	13µM*
O=C(CC1S/C(=N/N=C/c2cccs2)NC1=O)Nc1ccc(Cl)c(Cl)c1 (configuration not stated)	-5%	20µM*
N#Cc1c(NCCN)nc(-c2ccco2)c2c1CCCC2	-7%	25µM*
COc1cc(Cl)c(C)cc1NC(=O)CSc1ncc(S(=O)(=O)c2ccc(C(C)(C)C)cc2)c(=O)[nH]1	28µM*	10%
COc1ccc(/C=N/NC(N)=S)cc1OC(=O)c1ccccc1	-28%	?
Cc1nn(-c2ccccc2)c(C)c1/C=N/NC(=O)CSc1nnc(SCc2cccc3ccccc23)s1	-4%	4µM*
CCc1ccccc1NC(=O)c1cn(C)c(=O)c2ccccc12	-3%	-13%
O=C(/C=C/c1ccc2c(c1)OCO2)Nc1nc(-c2ccc(F)cc2F)cs1	-5%	7.9µM*
CCOc1ccc(C2C(C#N)=C(N)Oc3c2c(=O)oc2ccccc32)cc1 (configuration not stated)	-5%	-16%
SMILES	Cruzain inh Det	Cruzain noTriton
CC(NC(=O)/C(C#N)=C1\N=C(NC(=O)c2cccs2)c2ccccc21)c1ccccc1 (configuration not stated)	0%	16µM*
Cc1[nH]c2ccc(Br)cc2c1CCNC(=O)c1cc2ccccc2oc1=O	-2%	-11%
Cc1ccc(NC(=O)CSc2nc3ccc(NC(=O)CCc4ccccc4)cc3s2)cc1	-1%	4%
Fc1ccccc1OCc1nc(-c2ccc(-n3cccc3)cc2)no1	-4%	-15%
CCOc1ccc(N2C(=O)CC(Sc3nc(-c4cccs4)cc(C(F)(F)F)c3C#N)C2=O)cc1 (configuration not stated)	-20%	13µM*
CCN(CC)CCCn1c(-c2ccccc2)nc2c(NCCOC)nc(C)nc21	5%	9%
O=c1c2ccccc2nc2n1CCC2	?	13µM*
COc1ccc(-c2nc(CNS(=O)(=O)c3cccc(F)c3)cs2)cc1	-13%	-6%
Fc1ccc(N2CCN(c3nc4ccccc4c4nc(-c5cccnc5)nn34)CC2)cc1	0%	-6%
O=C(CC1S/C(=N/N=C/c2c[nH]c3ccccc23)NC1=O)Nc1ccccc1 (configuration not stated)	-6%	?
Cc1cccc(CNC(=O)c2ccc(Cn3c(=O)c4cccn4c4cccnc43)cc2)c1	-2%	1%
Cc1ccc(C)c(NC(=S)NC(NC(=O)Cc2ccccc2)C(Cl)(Cl)Cl)c1 (configuration not stated)	4%	25µM*
CC(=O)C(N=Nc1ccccc1)(Sc1nnc(-c2ccccc2)n1-c1ccccc1)C(=O)Nc1ccccc1 (configuration not stated)	-1%	25µM*
O=c1c(-c2ccc(F)c(F)c2)nc2cncnc2n1Cc1ccccc1	3%	-1%
CCOc1cc(C(=O)Nc2ccc(-c3nc4ccccc4s3)cc2Cl)cc(OCC)c1OCC	1%	-5%
COC(=O)c1c(NC(=O)COC(=O)c2ccc(C)s2)sc2c1CCCCC2	1%	-2%
